# According to PubChem BioAssay AID686978 (National Center for Advancing Translational Sciences (NCATS), 2013):
# Among all 420,000 compounds or so, about 64,000 (15%) were called active. Another 27% or so got no clear call; they are omitted. Calls come from the whole dose curve; as a rule, active = well fitted inhibition curve with a large enough effect; inconclusive = small, poorly fitted or top-dose-only effect; inactive = flat fitted curve, though single readings scatter. These entries were drawn from the full list. Entries that show only a call come without a potency.
# Assay: qHTS for Inhibitors of human tyrosyl-DNA phosphodiesterase 1 (TDP1): qHTS in cells in absence of CPT; note: nearly all actives have a fitted effect of over 55% in size
# Conditions: DT40 Tdp1-/- hTDP1 cells, no CPT, ATP luminescence, 48 h; activity change, negative = growth inhibition: at 46.2 µM (top of the series)
# Outline: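 Compound effects on proliferation are scored in DT40 Tdp1-/-;hTDP1 cells in the absence of CPT. ATP levels (CellTiter-Glo luminescence) are recorded after a ≥48 hr, 37 °C incubation.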
# Potency is the fitted concentration of half-maximal effect.
row,Structure (SMILES),Potency
1,CCn1c(SCC(=O)Nc2cccc(F)c2)nnc1-c1cc2cc(Br)ccc2o1,inactive
2,COc1ccc(C)c(Cn2c(-c3nonc3N)nc3ccccc32)c1,2.31 µM (active)
3,COc1cc(N=Cc2c(O)[nH]c3ccccc23)cc(OC)c1OC,13 µM (active)
4,Cc1ccc(CSc2nnc(-c3cnccn3)n2C)cc1,inactive
5,CSc1ccc(CNC(=O)c2ccc(NC(=O)C3=CSCCO3)cc2)cc1,inactive
6,Cc1nnc(SC(C(=O)Nc2cc(Cl)cc(Cl)c2)c2ccccc2)[nH]c1=O (stereo not drawn),inactive
7,O=C(NCc1ccccc1)C1c2ccccc2OCC(=O)N1C1CC1 (stereo not drawn),inactive
8,CC1CCCC(NC(=O)c2cc(-c3ccncc3)nc3ccccc23)C1C (stereo not drawn),23.1 µM (active)
9,C=CCn1c(SCc2c(C)noc2C)nc2sc3c(c2c1=O)CCC(C)C3 (stereo not drawn),16.4 µM (active)
10,COc1ccc2c(C(=O)c3ccc(C)cc3)n(CCC(N)=O)[n+]([O-])c2c1,inactive
11,COc1cccc(CNC(=O)C2CC(=O)N(C3CCCCCCC3)C2)c1 (stereo not drawn),inactive
12,CCOc1ccc(C)cc1S(=O)(=O)NC1CCCCCC1,inactive
13,O=P(O)(O)OC[C@H](O)CO,inactive
14,CC(=O)C1=C(C)NC(=O)NC1c1cc(Br)ccc1OCC#N (stereo not drawn),inactive
15,CCN(CC)CCCNC(=S)N(CCO)Cc1cc2cc3c(cc2[nH]c1=O)OCO3,inactive
16,CCOc1cccc(C(=O)Nc2nnc(-c3cccs3)s2)c1,inactive
17,CCCCNC(=O)C[C@@H]1C[C@@]2(C(=O)OCC)CCC=C2N(Cc2cccc3ccccc23)C1=O,16.4 µM (active)
18,CN1CCN(C(=O)c2ccccc2NC(=O)COc2ccccc2Cl)CC1,inactive
19,Cc1nnc(SCC(=O)Nc2cccc(N)c2)n1-c1ccccc1,inactive
20,O=C(Nc1cccnc1)c1cc(Cl)ccc1Cl,inactive
21,Cc1nnc(NC(=O)c2ccc3nccnc3c2)s1,inactive
22,O=c1cc(N2CCN(Cc3ccccc3)CC2)c(-c2ccccc2)n[nH]1,inactive
23,COC(=O)Nc1ccc(S(=O)(=O)N2CCN(CCN3C(=O)C4C5C=CC(C5)C4C3=O)CC2)cc1 (stereo not drawn),inactive
24,O=C1Cc2cc(S(=O)(=O)Nc3ccc(OC(F)(F)F)cc3)cc3c2N1CCC3,18.4 µM (active)
25,CC(C)C(=O)NCC(c1cccs1)S(=O)(=O)c1ccc(F)cc1 (stereo not drawn),inactive
26,O=C(CNC(=O)c1cccs1)N/N=C/c1cccc(Br)c1,inactive
27,C=CCNC(=O)C12CC3CC(C1)CC(C(=O)NCC=C)(C3)C2,inactive
28,COc1ccc(NC(=O)Cn2c(=O)n(Cc3ccco3)c(=O)c3ccccc32)cc1,inactive
